This note sets out measurements from PubChem BioAssay (NCI).

The panel holds about 83,000 compounds, 20% with a hit somewhere; the sample as a whole holds those more often.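 Single-dose data. Exposure time 48 hours. Values below 10 considered active.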 Unmarked numbers belong to inactive results. Activity calls are given as the source filed them.

In this assay the test system is MDA-MB-468 breast. As to the kind of experiment: NCI-60 one-dose screen, 48 h (100 = growth as untreated, 0 = no growth, -100 = all killed). Conditions: 10 µM unless noted.
For the compound `CC1=NN(c2cccc(Cl)c2)C(=O)/C1=C\c1cn(CC(O)CN2CCCCC2)c2ccccc12` (stereo not given), the growth is 23.7%.
Take `CCn1cc(-c2cc(-c3ccc(Cl)cc3)nc(N)n2)c(-c2ccc(Br)cc2)n1`: the growth is 72.7%.
As for `C=CC(=O)Nc1cc2c(Nc3ccc(F)c(Cl)c3)ncnc2cc1OCCCN1CCOCC1`, the growth is -31.5% (active).
To `CCOC(=O)c1ccc(N(C=O)CCC(=O)CCl)cc1` belongs 40.3%; to `O=Nc1ccc2ccccc2c1O`, 68.3%; to `c1ccc(-c2nnc(Nc3nnc(-c4ccccc4)s3)s2)cc1`, 107%.
As to `Cc1nn(-c2ccc([N+](=O)[O-])cc2)c2ncnc(NCCc3ccccc3)c12`, the growth is 111%.
As for `Nc1nc(N)c2c(n1)NC(c1cccc(Nc3ccnc4cc(C(F)(F)F)ccc34)c1)CC(c1ccccc1)=N2` (stereo not given), the growth was 18.5%.
With `Fc1cccc(Cl)c1/C=N/Nc1nc(N/N=C/c2c(F)cccc2Cl)nc(N2CCCCC2)n1` the figure was -14.2% (active); with `Cc1cc(C)cc(S(=O)(=O)n2ccc(-c3ccc4c(c3)CCC(C)(C)O4)n2)c1`, 54.6%; with `C=CCc1cc(C(C)=O)cc(OC)c1O`, 90.6%.
Consider `Cn1cc(-c2noc(-c3cn(C)c4ncc(Br)cc34)n2)c2cc(Cl)ccc21`, for which the growth is 82.3%.
To `Cc1nc2c(nnn2-c2ccccc2)c2nc(-c3ccc(Cl)cc3)oc(=O)c12` belongs 106%; to `Cc1ccc(C)c(/C=C2\CN(C(=O)OC(C)(C)C)C/C(=C\c3cc(C)ccc3C)C2=O)c1`, 57.3%; to `COc1cc(C2C(C#N)=C(N)OC3=C2C(=O)c2ccccc2C3=O)cc(OC)c1O` (stereo not given), 106%.
As to `O=C(O)CC(Cl)C(Cl)CC(=O)O` (stereo not given), the growth is 114%.
With `CCOc1ccc(N=C(C)Nc2ccc(OCC)cc2)cc1` the figure was 116%; with `CC(Br)C(O)c1cc2c(cc1Br)OCO2` (stereo not given), 108%.
With `O=C(CCCCCCCCC(=O)N/N=C\c1cc(Cl)ccc1O)N/N=C\c1cc(Cl)ccc1O` the figure was -16% (active); with `NC(N)=N/N=C\c1cccc(OCc2ccccc2)c1`, 19.1%; with `COc1ccc2[nH]c(O)c(/C=c3/ccc4c(c3)N=C(c3ccc(C(F)(F)F)cc3)N=4)c2c1`, 93.8%.
With `CC(C)C(C(=O)NCCN1CCOCC1)N1C(=O)/C(=C/c2ccc(Br)cc2)SC1=S` (stereo not given) the figure was 99.2%; with `Cn1c2ccccc2c2c3c(c4c5ccccc5[nH]c4c21)C(=O)N(N)C3=O`, -37.5% (active).
With `COc1cc2nc3cc([N+](=O)[O-])ccc3c(NCCNCC(C)O)c2cc1OC` (stereo not given), the growth was -45.6% (active).
To `N/C(=N\C(N)=N\c1nc2ccccc2s1)c1ccnc(Cl)c1` belongs 51.9%; to `COc1nc(Nc2cccc(C(F)(F)F)c2)nc(OC)n1`, 112%.
To `CCN1C(=S)N(c2ccccc2)C2C1NN=c1s/c(=C3\C(=O)N(C(C)C)c4ccccc43)c(=O)n12` (stereo not given) belongs 94.5%; to `CC(C)(C)c1ccc([I+]c2ccc(C(C)(C)C)cc2)cc1`, -26% (active); to `CCOC(=O)c1c2c(n3ccccc13)C(=O)c1ncccc1C2=O`, 80.8%.
With `CCCCN1CCN(c2ccc3nc(-c4ccc5nc(-c6ccc(OCC)c(OCC)c6)[nH]c5c4)[nH]c3c2)CC1` the figure was -77.8% (active); with `COc1ccc(-c2nc(SCCC(C)C)nc(N/N=C\c3cccc([N+](=O)[O-])c3)c2C#N)cc1`, 12.7%; with `CC(C)(O)c1cncc(-c2ccc3ncc(C#N)c(N4CCc5cc(F)c(Cl)cc54)c3c2)c1`, 10.2%.
Take `CN=c1ccc2nc3ccc(N)cc3sc-2c1`: the growth is -5.28% (active).
Regarding `CC(C)N1C(=O)/C(=c2\sc3n(c2=O)C2C(NN=3)N(C)C(=O)N2C)c2ccccc21` (stereo not given), the growth was 37.3%.
In the case of `CCOC(=O)C1=C(C)NC(SCc2nnc(-c3ccc(Cl)cc3)o2)=NC1c1ccc(Cl)cc1` (stereo not given), the growth was 48.9%.
Take `O=C1Nc2ccc(Cl)cc2/C1=N/c1nc(-c2ccc(F)cc2)cs1`: the growth was 27.6%.
To `c1ccc2nc(N3CCOCC3)c(N3CCCCC3)nc2c1` belongs 94%.
On to `COc1cc2c(c(OC)c1OC)-c1ccc(NCc3ccccc3)c(=O)cc1[C@@H](NC(C)=O)CC2`, for which the growth was 17.3%.
With `COc1cc([C@@H](CCO)C[C@H](C)c2ccc3ccccc3c2)cc(OC)c1OC` the figure was 17.2%; with `CC1=CC(=Nc2ccc(N(C)C)cc2)C=C(C)C1=O`, 15%.
